Our source for the Potency values is PubChem BioAssay (NCATS).

SMILES strings stand for the structures. Inconclusive results are not listed. Activity calls are given as the source filed them. Calls follow the shape of the dose curve; as a rule, active = well fitted cell-killing curve with a large enough effect; inconclusive = small, poorly fitted or top-dose-only effect, or effect the other way; inactive = no such curve, though single readings can be large or run the other way.
Potency is read from the fitted curve at half-maximal effect.

The assay can be described thus: Quantitative High-Throughput drug screen in 47 multiple myeloma cell lines against the NCATS MIPE library collection: KMS12PE_JCRB cell viability assay (AID 1918972). Also: nearly all actives have a fitted effect of over 30% in size. Conditions: KMS12PE myeloma viability, CellTiter-Glo ATP, 48 h; series mostly up to 45.8 µM. An excerpt: PI: Beverly A. Mock Ph.D.
Laboratory of Cancer Biology and Genetics,
Center for Cancer Research, National Cancer Institute,
National Institute of Health, Bethesda, Maryland
Drug resistance and disease progression are common in multiple myeloma (MM) patients, underscoring the need for new therapeutic combinations. […] We hypothesized that effective combinations would reduce MYC expression and enhance p16 activity. […] These preclinical data identify potentially useful drug combinations for evaluation in drug-resistant MM and reveal potential mechanisms of combined drug sensitivity.
Described herein is the primary MIPE qHTS used to cherrypick compounds. Validated compounds were then further tested for potential synergistic activiy.
[1] Peat TJ, Gaikwad SM, Dubois W, Gyabaah-Kessie N, Zhang S, Gorjifard S, Phyo Z, Andres M, Hughitt VK, Simpson RM, Miller MA, Girvin AT, Taylor A, Williams D, D'Antonio N, Zhang Y, Rajagopalan A, Flietner E, Wilson K, Zhang X, Shinn P, Klumpp-Thomas C, McKnight C, Itkin Z, Chen L, Kazandijian D, Zhang J, Michalowski AM, Simmons JK, Keats J, Thomas CJ, Mock BA. Drug combinations identified by high-throughput screening promote cell cycle transition and upregulate Smad pathways in myeloma. Cancer Lett. 2023 Aug 1;568:216284. doi: 10.1016/j.canlet.2023.216284. Epub 2023 Jun 24. PMID: 37356470; PMCID: PMC10408729.
SEQUENCE No. (e.g., 1, 2, 3, etc.); […] (e.g., Cells, Incubation, Reagent, etc.); VALUE and DESCRIPTION.
1; Cells; 5 uL; white, solid bottom 1536-well Greiner assay plate.
2; Compounds; 23 nL; Kalypsis pin tool (Wako USA) equipped with a 1536-well pin head to transfer to the assay plates.
3; Incubation; 48 hours; 37C incubation.
4; Reagent;5uL; CellTiter Glo (Promega).
5; Detector; 425V; Luminescence; Viewlux PerkinElmer.
NOTES (numbers refer to Sequence numbers above)
1. The cell-based screening methods employed in this study were like those previously published. Briefly, the corresponding myeloma cell lines were screened in 1,536-well plates with 500 cells, 5-uL per well for inhibition of cell viability (assessed by measuring ATP levels with CellTiterGlo).
2. NCATS MIPE 4.0 library of approved and investigational drugs were added using the Kalypsis pin tool. Wells treated with DMSO only for 100% viability and media only wells for 0% viability were used as controls.
3. The assay plates were covered and incubated for 48 hours in a 37C, 5% CO2 incubator with controlled humidity.
4. After 48 hours, CellTilter-GloTM luminescent substrate mix (Promega) reagent was added to the assay plate and plates we incubated for 5 min at room temperature.
5. Signal was measured as median relative luminescence units on a ViewLux (PerkinElmer) multiplate reader.
[1] Heske CM, Davis MI, Baumgart JT, Wilson K, Gormally MV, Chen L, Zhang X, Ceribelli M, Duveau DY, Guha R, Ferrer M, Arnaldez FI, Ji J, Tran HL, Zhang Y, Mendoza A, Helman LJ, Thomas CJ. Matrix Screen Identifies Synergistic Combination of PARP Inhibitors and Nicotinamide Phosphoribosyltransferase (NAMPT) Inhibitors in Ewing Sarcoma. Clin Cancer Res. 2017 Dec 1;23(23):7301-7311. doi: 10.1158/1078-0432.CCR-17-1121. Epub 2017 Sep 12. PMID: 28899971; PMCID: PMC6636827.
In general terms: ATP-based viability assays read luminescence as a measure of living cells.
In the case of `CN(C)CCc1ccc(O)cc1`, the Potency entry is “inactive”.
As for `Cn1cc(C2=C(c3cn(C4CCN(Cc5ccccn5)CC4)c4ccccc34)C(=O)NC2=O)c2ccccc21`, the figure is 2350 nM (active); as for `NCC1(CC(=O)O)CCCCC1`, “inactive”.
`CCCC(C)(COC(N)=O)COC(=O)NC(C)C` (stereo not given): the Potency entry is “inactive”.
Under `CN(C)CCN(C)CCc1ccc(Cl)c(Cl)c1` stands 23500 nM (active); under `Cc1sc2c(c1C)C(c1ccc(Cl)cc1)=N[C@@H](CC(=O)OC(C)(C)C)c1nnc(C)n1-2`, 29.6 nM (active).
Under `CN1CCN(C(=O)O[C@H]2c3nccnc3C(=O)N2c2ccc(Cl)cn2)CC1` stands “inactive”.
In the case of `O=C1CC[C@@]2(O)[C@H]3Cc4ccc(O)c5c4[C@@]2(CCN3CC2CC2)[C@H]1O5`, the Potency entry is “inactive”.
`O=c1[nH]c2ccccc2n1CCCN1CCC(n2c(=O)[nH]c3cc(Cl)ccc32)CC1`: the Potency is 18700 nM (active).
As for `Cc1cc(SCc2sc(-c3ccc(C(F)(F)F)c(F)c3)nc2C)ccc1OCC(=O)O`, the figure is 18700 nM (active).
As for `C[C@@H]1[C@@H](CC(C[C@H]2O[C@@H]3O[C@]4(C)CC[C@@H]5[C@H](C)CC[C@@H]([C@H]2C)[C@@]35OO4)C[S+](=O)([O-])c2ccc(COC(=O)N(C)C)cc2)O[C@@H]2O[C@]3(C)CC[C@H]4[C@H](C)CC[C@@H]1[C@@]24OO3` (stereo not given in full), the figure is 83.3 nM (active); as for `Cc1cccc(C)c1NC(=O)CN1CCCC1=O`, “inactive”; as for `CC(C)CC(N(C)C)C1(c2ccc(Cl)cc2)CCC1` (stereo not given), “inactive”.
For `CC(O)(CS(=O)(=O)c1ccc(F)cc1)C(=O)Nc1ccc(C#N)c(C(F)(F)F)c1` (stereo not given), the Potency was 1660 nM (active).
Consider `N[C@@H](Cc1ccc(N(CCCl)CCCl)cc1)C(=O)O`, for which the Potency was 16600 nM (active).
For `C[C@@H]1[C@@H](C(=O)C[C@H]2O[C@@H]3O[C@]4(C)CC[C@@H]5[C@H](C)CC[C@@H]([C@H]2C)[C@@]35OO4)O[C@@H]2O[C@]3(C)CC[C@H]4[C@H](C)CC[C@@H]1[C@@]24OO3`, the Potency is 83.3 nM (active).
For the compound `CNC(=O)N1N=C(c2ccc(N)cc2)c2cc3c(cc2CC1C)OCO3` (stereo not given), the Potency is 2350 nM (active).
In the case of `O=C(O)C(=O)c1cn(Cc2ccccc2)c2ccc(-c3ccc(OC(F)(F)F)cc3)cc12`, the Potency was 7430 nM (active).
Under `CN(C)[C@@H]1C(=O)C(C(N)=O)=C(O)[C@@]2(O)C(=O)C3=C(O)c4c(O)cccc4[C@@](C)(O)[C@H]3C[C@@H]12` stands “inactive”.
As for `CNCC(O)c1ccc(O)cc1` (stereo not given), the entry is “inactive”; as for `Cn1c(CCCC(=O)O)nc2cc(N(CCCl)CCCl)ccc21`, “inactive”.
As for `C[C@@H]1O[C@@H](O[C@H]2C[C@@H](O)[C@]3(CO)[C@H]4[C@H](O)C[C@]5(C)[C@@H](C6=CC(=O)OC6)CC[C@]5(O)[C@@H]4CC[C@]3(O)C2)[C@H](O)[C@H](O)[C@H]1O`, the figure is 10.5 nM (active); as for `CC1=C2C[C@@H]3[C@@H](CC=C4C[C@@H](O)CC[C@@]43C)[C@@H]2CC[C@]12O[C@H]1C[C@H](C)CN[C@H]1[C@H]2C`, “inactive”.
With `C#CCN(C)[C@H](C)Cc1ccccc1`, the Potency result is “inactive”.
Regarding `COC[C@H]1OC(=O)c2coc3c2[C@@]1(C)C1=C(C3=O)C2CCC(=O)[C@@]2(C)C[C@H]1OC(C)=O` (stereo not given in full), the Potency was 16600 nM (active).
